Measured values as given in PubChem BioAssay AID1377 (University of Pittsburgh Molecular Library Screening Center, 2008).
Screen size: about 220,000 compounds; about 830 (0.38%) were called active.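 The calls were made as follows: active = activation, scaled between plate controls, above about 75% (limit read from the data); inactive = activation under that limit.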 Many of the other results were omitted from the sample, so actives are more common in it than they were.

Assay: inhibitors of zVAD-triggered necroptosis, primary screen, L929 cells (AID 1377);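 also: 0% = zVAD with DMSO and 100% = DMSO alone without zVAD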
Details: ATP luminescence, 24 h, at 10 µM, stronger effect = higher value; with zVAD 60 µM unless noted

Row | Compound | viability rescue
1 | COc1ccc(Nc2nc(NCc3ccco3)nc(N/N=C/c3ccccc3Cl)n2)cc1 | 0.33% (inactive)
2 | CCOC(=O)C(=O)C1C(=O)Nc2ccccc21 (stereo not given) | -0.07% (inactive)
3 | CCOC(=O)N1CCN(C(=O)CNC(=O)Cc2ccc(Cl)cc2)CC1 | 80.3% (active)
4 | CCN(CC)S(=O)(=O)c1ccc(NC(=O)c2cccnc2Cl)c(NC(=O)c2cccnc2Cl)c1 | 82.2% (active)
5 | CCOc1ccc(Nc2nc(Cl)nc(N3CCN(c4ccc(OC)cc4)CC3)n2)cc1 | 0.74% (inactive)
6 | CC(=O)c1ccc(S(=O)(=O)N2CCN(C(=O)/C=C/c3ccc4ccccc4n3)CC2)cc1 | 75.2% (active)
7 | CC(=O)Nc1cccc(-c2csc(Nc3cccc(C)n3)n2)c1 | 0.49% [with zVAD 20 µM] (inactive)
8 | CC(=O)NC1C(Oc2ccc(C=O)cc2)OC(COC(C)=O)C(OC(C)=O)C1OC(C)=O (stereo not given) | 1.66% (inactive)
9 | CC(=O)c1cc(C#N)c(SCC(=O)C(C)(C)C)nc1C | 0.46% (inactive)
10 | O=C(c1ccco1)N1CCN(C(=O)c2ccc(COc3ccc(F)cc3)o2)CC1 | 77.8% [with zVAD 20 µM] (active)
11 | Cc1ccc(C(=O)Cn2cccn2)cc1 | 1.57% (inactive)
12 | CSc1nc2c(c(=O)[nH]1)C(c1cccc(Cl)c1Cl)CC(=O)N2 (stereo not given) | 0.3% (inactive)
13 | Cc1cc(C)nc(-n2nc(C)cc2NC(=O)c2ccc(F)cc2F)n1 | 0.15% (inactive)
14 | CCn1c(SCC(=O)Nc2ccc(OC)c(OC)c2)nnc1-c1c[nH]c2ccccc12 | 1.56% [with zVAD 20 µM] (inactive)
15 | O=C(Nc1ccc(Cl)cn1)c1cnn2cccnc12 | -0.65% (inactive)
16 | O=C(CC1SCCNC1=O)Nc1ccc(Cl)cc1 (stereo not given) | 2.38% (inactive)
17 | O=C(c1ccco1)N1CCN(CCOc2ccccc2)CC1 | -0.6% (inactive)
18 | c1ccc(Nc2nc(N3CCOCC3)c3ccccc3n2)cc1 | -0.17% (inactive)
19 | Cc1ccc(Nc2ccccc2N)cc1 | 75.5% (active)
20 | COc1ccc(Nc2nc(Cl)nc(NCc3ccco3)n2)cc1 | 0.2% [with zVAD 20 µM] (inactive)
21 | O=C(/C=C/c1ccccc1[N+](=O)[O-])OC1CCCCC1=O (stereo not given) | -0.52% (inactive)
22 | O=C(c1ccc(F)cc1)C1CCN(Cc2cn[nH]c2-c2ccccc2)CC1 | 0.29% (inactive)
23 | NNC(=O)c1ccc(Cl)cc1Cl | 0.33% (inactive)
24 | Cc1ccc(C)c(NC(=O)C2Cc3ccccc3CN2C(=O)OCc2ccccc2)c1 (stereo not given) | 0.1% [with zVAD 20 µM] (inactive)
25 | CC(=O)Nc1cccc(-c2cnc3ccccc3n2)c1 | 82.7% (active)
26 | COc1ccc(C2CC(c3cccs3)Nc3nnnn32)cc1 (stereo not given) | 2.51% (inactive)
27 | CC1CCCC(C)N1/N=C/c1ccccc1OC(F)F (stereo not given) | 2.14% (inactive)
28 | Cc1ccc(S(=O)(=O)N(C)CC(=O)OCC(=O)Nc2ccccc2)cc1 | 0.76% (inactive)
29 | Nc1ccc(Nc2ccccc2)cc1 | 0.51% [with zVAD 20 µM] (inactive)
30 | Cc1nn(C)cc1CNC(=O)Nc1ccc(Cl)cc1 | 0.19% (inactive)
